Screening data from PubChem BioAssay.
EP2 modulator – modulators of human EP2 prostaglandin E2 receptor. P43116. EP2-expressing cells, cAMP HTRF FRET, PGE2 co-stimulation. induction, % at 25 µM. 0.83% of 260,000 active;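 active = compounds whose cAMP rise, as percent of the full-agonist control response, exceeds 60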;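 note: rat C6 glioma line stably carrying human EP2 under a CMV promoter; the protocol text gives 20 µM as final concentration; 100% = response of wells given 1 µM PGE2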
Target sequence (P43116 whole entry, looked up): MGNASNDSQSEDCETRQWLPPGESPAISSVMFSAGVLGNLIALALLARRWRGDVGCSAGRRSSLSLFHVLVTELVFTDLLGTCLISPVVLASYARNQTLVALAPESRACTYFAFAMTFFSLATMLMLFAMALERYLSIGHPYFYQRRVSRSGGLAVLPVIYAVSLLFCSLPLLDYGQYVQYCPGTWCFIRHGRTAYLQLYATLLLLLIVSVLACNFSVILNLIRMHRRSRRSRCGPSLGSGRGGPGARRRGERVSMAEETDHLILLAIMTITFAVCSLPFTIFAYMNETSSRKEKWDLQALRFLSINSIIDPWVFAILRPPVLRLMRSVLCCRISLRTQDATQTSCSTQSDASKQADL
S1P4 ag – human S1P4 receptor agonism | O95977 | S1P4-expressing cell line, agonist reporter assay | 0.35% of 220,000 active | activation, % at 4.98 µM; in the data active = activation above about 11%;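 note: 0% = DMSO vehicle and 100% = reference agonist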
S1P4 antag – human S1P4 receptor antagonism | O95977 | S1P4-expressing cells, antagonist mode, reporter read-out | inhibition, % at 4.98 µM | 0.26% of 220,000 active; in the data active = inhibition above about 29%;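 note: 0% = wells stimulated with agonist and 100% = vehicle wells without agonist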
S1P3 antag – S1P3 (human) receptor antagonism; inhibition, % at 4.98 µM; AID 485; 0.27% of 170,000 active; CHO S1P3 NFAT-BLA reporter, FRET fluorescence, antagonist mode;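 active = inhibition above the plate cutoff, the mean inhibition of test wells on that plate plus 3 SD, cut at about 28% in these data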;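 note: cells challenged with S1P at its EC80 of 0.8 µM; blue over green emission ratio from cleaved BLA substrate after 4 h stimulation; 0% = S1P-stimulated wells and 100% = unstimulated DMSO-only wells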
EP2 antag – blocks the human prostaglandin E2 receptor EP2. C6 glioma cells expressing human EP2, cAMP TR-FRET; cells stimulated with saturating PGE2. inhibition, % at 25 µM. 0.52% of 260,000 active. AID 1422;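 active = percent inhibition above 40 after rounding to a whole number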;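 note: rat C6 glioma host cells with rolipram phosphodiesterase inhibitor present; the protocol text gives 20 µM as final concentration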
Starred values were filed as active, the others as inactive. The list is not random: actives were taken first. Their share in the collection is about 2%.

How did O=C(NCCN1CCOCC1)c1cccn2c(=O)c3c4c(sc3nc12)CCCC4 do in these assays?
EP2 modulator: 14.1; S1P4 ag: 0.7; S1P4 antag: -27.6; S1P3 antag: -8.3; EP2 antag: 8.9

How did Cc1ccc2c(ccc(/C=C/c3ccc(N(C)C)cc3)[n+]2CCCS(=O)(=O)[O-])c1 do in these assays?
EP2 modulator: -26.9; EP2 antag: 11.0

Results for CC1(C)Cc2c(C#N)c(N)sc(=S)c2CO1 ?
EP2 modulator: 24.1; S1P4 ag: 0.7; S1P4 antag: -16.7; S1P3 antag: -12.2; EP2 antag: 36.7

How did NC(N)=NC(N)=Nc1c(F)c(F)c(F)c(F)c1F do in these assays?
EP2 modulator: -122.5; EP2 antag: 63.8*

How did O=C(Nc1ccc2oc(=O)ccc2c1)c1cccc(Cl)c1 do in these assays?
EP2 modulator: -17.3; EP2 antag: 15.2

What do the screens show for `COc1ccc2cc(/C=N/O)c(Cl)nc2c1`?
EP2 modulator: -40.8; S1P4 ag: -0.1; S1P4 antag: -0.2; S1P3 antag: 11.0; EP2 antag: 1.6

Results for Cc1ccc(S(=O)(=O)N(Cc2ccccc2)c2ccccc2C(=O)Nc2ccccc2C(=O)NCc2ccco2)cc1 ?
EP2 modulator: 47.0; S1P4 ag: -0.2; S1P4 antag: 3.0; S1P3 antag: 5.3; EP2 antag: 2.5

What do the screens show for `COc1ccc(NC(=O)c2c(N)no[n+]2[O-])cc1`?
EP2 modulator: -12.1; S1P4 ag: -2.5; S1P4 antag: 10.4; S1P3 antag: 0.3; EP2 antag: 5.6

How did CCOc1ccc2[nH]c3c(N4CCc5ccccc5C4)ncnc3c2c1 do in these assays?
EP2 modulator: -51.8; S1P4 ag: -0.1; S1P4 antag: 12.1; S1P3 antag: 9.1; EP2 antag: 43.7*

How did CCc1ccc2[nH]c(=O)c(CN(Cc3ccccc3OC)Cc3nnnn3C(C)(C)CC)cc2c1 do in these assays?
EP2 modulator: 61.4*; EP2 antag: 22.2

What do the screens show for `Cc1ccc(OCC(=O)NC(=S)Nc2ccc3c4c(cccc24)CC3)cc1`?
EP2 modulator: 62.3*; S1P4 ag: 0.4; S1P4 antag: 2.3; S1P3 antag: 3.3; EP2 antag: 20.4

How did CC(=O)Oc1ccc(N2C(=O)C3C(C2=O)C2(C)C=CC3(C)O2)cc1 (centres undefined) do in these assays?
S1P3 antag: 4.8; EP2 antag: 135.8*

How did CC(C)(C)NC(=O)COC(=O)CCC(=O)c1ccc(F)cc1 do in these assays?
EP2 modulator: -7.8; S1P4 ag: 2.5; S1P4 antag: 0.9; S1P3 antag: 11.7; EP2 antag: 89.4*

What do the screens show for `COc1ccc(NC(=O)c2nc3ncccn3n2)cc1Cl`?
EP2 modulator: -37.4; EP2 antag: 17.7

Results for O=C(Nc1ccncc1)c1ccc2c(c1)C(=O)N(C1CCCCC1)C2=O ?
EP2 modulator: -10.2; S1P4 ag: -0.2; S1P4 antag: -15.5; EP2 antag: 46.0*

Results for CCCN(CCC)C(=O)NC1CC(=O)N(c2ccc(OC)cc2)C1 (centres undefined) ?
EP2 modulator: -7.8; S1P4 ag: -0.9; S1P4 antag: 8.3; S1P3 antag: -7.1; EP2 antag: 67.6*

Results for Cc1cccc2cc(C#N)c(NCCNC(=O)Nc3ccccc3)nc12 ?
EP2 modulator: -36.4; EP2 antag: 19.8

How did Cc1nc2ccccn2c1C(=O)N=Nc1c(O)n(CCC(C)C)c2ccccc12 do in these assays?
EP2 modulator: -16.0; S1P4 ag: 1.0; S1P4 antag: -16.4; S1P3 antag: -5.0; EP2 antag: 50.7*

Results for Cc1ccc(C2C(C(=O)c3ccco3)=C(O)C(=O)N2Cc2ccccc2)o1 (centres undefined) ?
EP2 modulator: 3.0; EP2 antag: 18.3

Results for CCOC(=O)C1=C(C)N(C)C(C)=C(C(=O)OCC)C1c1ccncc1 ?
EP2 modulator: 9.7; S1P4 ag: 0.4; S1P4 antag: -13.6; S1P3 antag: -5.7; EP2 antag: 16.3

Results for CCOC(=O)C(C)(C)N(Cc1ccc(Cl)cc1)S(=O)(=O)c1ccc(Cl)c([N+](=O)[O-])c1 ?
EP2 modulator: 39.7; S1P4 ag: -0.7; S1P4 antag: 1.9; S1P3 antag: 1.1; EP2 antag: 10.4

Results for COc1cc2c(cc1OC)-c1cc(Nc3ccccc3)nc(=O)n1CC2 ?
EP2 modulator: 31.3; S1P4 ag: 0.8; S1P4 antag: 10.5; S1P3 antag: 4.1; EP2 antag: 9.6

How did CC(C)O/C(=N\S(=O)(=O)c1ccc(Cl)cc1)c1ccccc1 do in these assays?
EP2 modulator: 38.9; S1P4 ag: 1.9; S1P4 antag: -3.1; EP2 antag: 6.0

What do the screens show for `Cc1ccc(N(C(=O)Cc2cccs2)C(C(=O)NC2CCCC2)c2cccs2)cc1` (centres undefined)?
EP2 modulator: 80.4*; EP2 antag: 10.6

Results for C[C@H](NCCN(C)C)[C@@H]1CC[C@@H]2[C@H]3CCc4cc(O)ccc4[C@@H]3CC[C@]21C ?
EP2 modulator: -32.9; EP2 antag: 53.0*

Results for COc1ccc(NC(=O)[C@H]2C[C@@H](c3cccs3)NS(=O)(=O)N2C)cc1OC ?
EP2 modulator: -33.8

Results for O=C=Nc1ccc(Cc2ccc(N=C=O)cc2)cc1 (tested in a mixture with another compound) ?
EP2 modulator: 10.0; EP2 antag: 45.1*

How did O=C(Nc1ccc(OCC(F)(F)C(F)F)c(C(F)(F)F)c1)c1ccccc1 do in these assays?
S1P4 ag: 0.1; S1P4 antag: -6.9; EP2 antag: 44.7*

Results for Cc1ccc(S(=O)(=O)Oc2cc(S(=O)(=O)O)cc3cc(S(=O)(=O)O)cc(N)c23)cc1 ?
EP2 modulator: 31.8; EP2 antag: 60.8*

What do the screens show for `CC1CCCCN1C(=O)CCSc1nc(-c2ccc3c(c2)OCO3)cc(C(F)(F)F)n1` (centres undefined)?
EP2 modulator: -25.7; EP2 antag: 15.8

What do the screens show for `CCC(=O)N1CCCc2cc(C(O)CN3CCN(c4ccccn4)CC3)ccc21` (centres undefined)?
EP2 modulator: -34.6; EP2 antag: 9.8

Results for Fc1c(F)c(C(F)(F)F)c(F)c(F)c1N/N=C\c1cccs1 ?
EP2 modulator: -47.0; S1P4 ag: 3.4; S1P4 antag: -28.6; EP2 antag: 123.8*

Results for CC1(C)Cc2c(sc3[nH]c(=S)n(Cc4ccco4)c(=O)c23)CO1 ?
EP2 modulator: 37.3; S1P4 ag: -1.0; S1P4 antag: 13.4; EP2 antag: 40.3*

Results for O=C(Nc1ccc(Cl)c(C(F)(F)F)c1)NC1CC2CCCC(C1)N2C1CC1 (centres undefined) ?
S1P4 ag: 0.1; S1P4 antag: 3.2; EP2 antag: 40.9*

Results for CC(Oc1ccc(F)cc1)C(=O)Nc1ccc(S(=O)(=O)N2CCOCC2)cc1 (centres undefined) ?
EP2 modulator: -95.6; EP2 antag: 10.8

How did CCc1ccc2[nH]c(=O)c(CN(Cc3ccccc3)Cc3nnnn3C3CCCCC3)cc2c1 do in these assays?
EP2 modulator: 74.4*; EP2 antag: 17.1

How did C[n+]1cc2c3c(ccc2c2ccc4cc5c(cc4c21)OCO5)OCO3 do in these assays?
EP2 modulator: -37.8; EP2 antag: 118.3*

Results for COc1ccc(C(=O)c2no[n+]([O-])c2C(=O)c2ccc(OC)cc2)cc1 ?
EP2 modulator: -1.3; S1P4 ag: 2.9; S1P4 antag: -4.2; S1P3 antag: -7.8; EP2 antag: 64.7*
